Assay results reported in PubChem BioAssay (NCI).
This is part of a sample that, as a whole, favours compounds with a hit. Of some 83,000 tested, about 20% had one in any assay.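 How to read the values: 0–100, growth inhibition (40 = 60% inhibited); 0, no net growth; -100 to 0, cell death (-40 = 40% of starting cells died; -100 = all dead).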 The source made the active and inactive calls. Rule for the calls: active = growth percent below 10; inactive = the rest.

Columns and labels:
Experiment in all cases: NCI-60 one-dose screen, 48 h (100 = growth as untreated, 0 = no growth, -100 = all killed)
Settings in all cases: 10 µM unless noted
DU-145 prostate = test system: DU-145 prostate
K-562 leukemia = test system: K-562 leukemia
MALME-3M melanoma = test system: MALME-3M melanoma
MDA-MB-231 breast = test system: MDA-MB-231 breast
RXF 393 renal = test system: RXF 393 renal
SF-268 CNS = test system: SF-268 CNS
SF-295 CNS = test system: SF-295 CNS
SF-539 CNS = test system: SF-539 CNS
UACC-257 melanoma = test system: UACC-257 melanoma
M14 melanoma = test system: M14 melanoma

Measured: growth

O=C(/C(=C/c1ccc([N+](=O)[O-])cc1)SCc1ccc(F)cc1)c1ccc(Cl)cc1
inactive: DU-145 prostate 87.5% | MALME-3M melanoma 91.9% | MDA-MB-231 breast 58.7% | RXF 393 renal 93.4% | SF-268 CNS 75.6% | SF-295 CNS 81.6% | SF-539 CNS 94.6% | UACC-257 melanoma 87.4% | M14 melanoma 44.7%
active: K-562 leukemia 0.694%

CCOC(=O)c1ccc(Nc2ncnc3ccc(NC(=O)c4ccccc4)cc23)cc1
inactive: DU-145 prostate 105% | K-562 leukemia 71.9% | MALME-3M melanoma 109% | MDA-MB-231 breast 98.2% | RXF 393 renal 80.7% | SF-268 CNS 91.3% | SF-295 CNS 95.3% | SF-539 CNS 101% | UACC-257 melanoma 103% | M14 melanoma 93.8%

O=C1NCc2ccc3c(-c4cccc(Cl)c4)c[nH]c3c21
active: RXF 393 renal -3.81% | SF-295 CNS 7.18% | SF-539 CNS -15.8%
inactive: DU-145 prostate 23.3% | K-562 leukemia 10.6% | MALME-3M melanoma 65.9% | MDA-MB-231 breast 47.6% | SF-268 CNS 52.6% | UACC-257 melanoma 35.6% | M14 melanoma 15.9%

O=C(Nc1cc(=O)[nH]c(=O)[nH]1)C(Cl)Cl
inactive: DU-145 prostate 113% | K-562 leukemia 99.2% | MALME-3M melanoma 96.7% | MDA-MB-231 breast 102% | RXF 393 renal 106% | SF-268 CNS 99.9% | SF-295 CNS 105% | SF-539 CNS 106% | UACC-257 melanoma 96.5% | M14 melanoma 106%

C=C1C(=O)O[C@H]2[C@H]1CC/C(C=Nc1c(N)cc(C(F)(F)F)cc1Br)=C\CC[C@@]1(C)O[C@@H]21
active: K-562 leukemia -8.9% | MALME-3M melanoma -8.38% | MDA-MB-231 breast -16% | RXF 393 renal -63.4% | M14 melanoma -46.3%
inactive: DU-145 prostate 19.3% | SF-268 CNS 27.6% | SF-295 CNS 83.3% | SF-539 CNS 18.6% | UACC-257 melanoma 34%

N#Cc1ccc(C2C3=C(CCCC3=O)OC3=C2C(=O)c2ccccc2C3=O)cc1 (stereo not given)
active: MDA-MB-231 breast 5.78%
inactive: DU-145 prostate 86.8% | K-562 leukemia 40.3% | MALME-3M melanoma 83.4% | RXF 393 renal 102% | SF-268 CNS 70.9% | SF-295 CNS 91.7% | SF-539 CNS 30.5% | UACC-257 melanoma 52.3% | M14 melanoma 81.8%

CCc1c(C(=O)N[C@@H](C(=O)OCc2ccccc2)C(C)O)[nH]c2ccc(Cl)cc12 (stereo not given in full)
inactive: DU-145 prostate 86.5% | K-562 leukemia 104% | MALME-3M melanoma 69.7% | MDA-MB-231 breast 61.3% | RXF 393 renal 83.8% | SF-268 CNS 84.3% | SF-295 CNS 52.1% | SF-539 CNS 71.4% | UACC-257 melanoma 109% | M14 melanoma 88.3%

C=C(C)[C@@H]1CC[C@]2(C(=O)N3CCN(C)CC3)CC[C@]3(C)[C@H](CC[C@@H]4[C@@]5(C)C/C(=C/c6ccco6)C(=O)C(C)(C)[C@@H]5CC[C@]43C)[C@@H]12
inactive: DU-145 prostate 84.3% | K-562 leukemia 36.2% | MALME-3M melanoma 66.8% | MDA-MB-231 breast 58.8% | RXF 393 renal 45.2% | SF-268 CNS 68.9% | SF-295 CNS 18.9% | SF-539 CNS 62% | UACC-257 melanoma 48.6% | M14 melanoma 59.9%

C#Cc1cccc(Nc2ncnc3ccc(NC(=O)c4ccccc4)cc23)c1
inactive: DU-145 prostate 50.9% | K-562 leukemia 63.6% | MALME-3M melanoma 104% | MDA-MB-231 breast 95.6% | RXF 393 renal 58.5% | SF-268 CNS 74.7% | SF-295 CNS 89.7% | SF-539 CNS 90.5% | UACC-257 melanoma 99.6% | M14 melanoma 90.6%

O=C(Nc1ccc2ncnc(Nc3cccc(C(F)(F)F)c3)c2c1)c1cccs1
inactive: DU-145 prostate 39.6% | K-562 leukemia 26.3% | MALME-3M melanoma 106% | MDA-MB-231 breast 54.3% | RXF 393 renal 66.2% | SF-268 CNS 51.4% | SF-295 CNS 44% | SF-539 CNS 87.7% | UACC-257 melanoma 103% | M14 melanoma 49.5%

Cc1nccc2c3ccc(OCc4cn(-c5ccccc5)nn4)cc3n(CCCc3ccccc3)c12
inactive: DU-145 prostate 88.6% | K-562 leukemia 36.5% | MALME-3M melanoma 90.4% | MDA-MB-231 breast 79.6% | RXF 393 renal 69.7% | SF-268 CNS 88.3% | SF-295 CNS 74.8% | SF-539 CNS 78.2% | UACC-257 melanoma 55.9% | M14 melanoma 83.3%

COC1=CC2C=C(C3N(c4ccccc4)NC(=O)[C@@H]4CCCN34)C(=O)NC2C=C1 (stereo not given in full)
inactive: DU-145 prostate 112% | K-562 leukemia 93.3% | MALME-3M melanoma 113% | MDA-MB-231 breast 111% | RXF 393 renal 116% | SF-268 CNS 99.8% | SF-295 CNS 103% | SF-539 CNS 109% | UACC-257 melanoma 108% | M14 melanoma 101%

Cc1ccc(SC2c3ccc(C)cc3Oc3nc(N)c(C#N)c(N)c32)cc1 (stereo not given)
inactive: DU-145 prostate 92.6% | MALME-3M melanoma 31.9% | MDA-MB-231 breast 69.9% | RXF 393 renal 53.9% | SF-268 CNS 82.8% | SF-295 CNS 103% | SF-539 CNS 90.5% | UACC-257 melanoma 94.6% | M14 melanoma 94.9%
active: K-562 leukemia 4.29%

CCCn1cc(/C=N\N=C2\C(=O)Nc3ccc(C)cc32)c2ccccc21
inactive: DU-145 prostate 66.4% | K-562 leukemia 17.6% | MALME-3M melanoma 51.7% | MDA-MB-231 breast 34.4% | RXF 393 renal 11.4% | SF-268 CNS 46.6% | SF-295 CNS 71.1% | SF-539 CNS 33.9% | UACC-257 melanoma 58.8% | M14 melanoma 56.3%

COc1cc(-c2nn(-c3ccc(Br)cc3)cc2CO)ccc1O
inactive: DU-145 prostate 93.6% | K-562 leukemia 74.2% | MALME-3M melanoma 119% | MDA-MB-231 breast 68.9% | RXF 393 renal 116% | SF-268 CNS 77.7% | SF-295 CNS 98.6% | SF-539 CNS 92% | UACC-257 melanoma 90.7% | M14 melanoma 102%

COc1cc(C)ccc1Oc1nc(Nc2ccc(N3CCOCC3)cc2)ncc1N=Cc1cc(C(F)(F)F)cc(C(F)(F)F)c1
inactive: DU-145 prostate 83.7% | K-562 leukemia 37.7% | MALME-3M melanoma 91.7% | MDA-MB-231 breast 82.9% | RXF 393 renal 38.4% | SF-268 CNS 69% | SF-295 CNS 75.8% | SF-539 CNS 73.8% | UACC-257 melanoma 79.2% | M14 melanoma 77.7%

COC(=O)c1ccc(NC(=O)CSc2nc(-c3ccc(F)cc3)nc3ccccc23)cc1
inactive: DU-145 prostate 88.7% | K-562 leukemia 81.2% | MALME-3M melanoma 60.9% | MDA-MB-231 breast 58.3% | RXF 393 renal 109% | SF-268 CNS 75.8% | SF-295 CNS 86.2% | SF-539 CNS 96.9% | UACC-257 melanoma 102% | M14 melanoma 70.2%

COc1ccc(-n2cc(-c3ccc(Cl)c(Cl)c3)[nH]c2=O)cc1OC
inactive: DU-145 prostate 98.3% | K-562 leukemia 80.2% | MALME-3M melanoma 80.1% | MDA-MB-231 breast 85.1% | RXF 393 renal 108% | SF-268 CNS 109% | SF-295 CNS 101% | SF-539 CNS 102% | UACC-257 melanoma 85.7% | M14 melanoma 104%

O=[N+]([O-])c1cccc(CN(Cc2cccc([N+](=O)[O-])c2O)c2ccccc2)c1O
inactive: DU-145 prostate 94.3% | K-562 leukemia 60.5% | MALME-3M melanoma 87.2% | MDA-MB-231 breast 68.8% | RXF 393 renal 88.6% | SF-268 CNS 89.4% | SF-295 CNS 66.6% | SF-539 CNS 94.7% | UACC-257 melanoma 93.3% | M14 melanoma 67.6%

CC(C)(C)c1ccc2oc(=O)n(SC(Cl)(Cl)Cl)c2c1
inactive: DU-145 prostate 111% | K-562 leukemia 82.4% | MALME-3M melanoma 109% | MDA-MB-231 breast 104% | RXF 393 renal 110% | SF-268 CNS 98.2% | SF-295 CNS 97.1% | SF-539 CNS 97.2% | UACC-257 melanoma 111% | M14 melanoma 94.4%

C=C1C(=O)O[C@H]2[C@H]1CC/C(COC(=O)c1cccnc1)=C\CC[C@@]1(C)O[C@@H]21
inactive: DU-145 prostate 16.4% | K-562 leukemia 16.4% | MALME-3M melanoma 66.9% | MDA-MB-231 breast 79.9% | RXF 393 renal 46% | SF-268 CNS 90.7% | SF-295 CNS 102% | SF-539 CNS 60.2% | UACC-257 melanoma 57.8% | M14 melanoma 58.3%

COc1ccc2[nH]c(=O)c(/C=C/C(=O)/C=C/c3ccc(O)c(OC)c3)cc2c1
active: DU-145 prostate 8.26% | K-562 leukemia 4.67% | RXF 393 renal -76.7% | SF-268 CNS 9.98% | SF-539 CNS 8.47% | M14 melanoma -32.4%
inactive: MALME-3M melanoma 52.8% | MDA-MB-231 breast 18.3% | SF-295 CNS 17.5% | UACC-257 melanoma 40.3%

COc1ccc(Nc2nc(SCC(C)C)nc(-c3ccc(F)cc3)c2C#N)cc1
inactive: DU-145 prostate 79.4% | K-562 leukemia 19.3% | MALME-3M melanoma 61.9% | MDA-MB-231 breast 89.3% | RXF 393 renal 74% | SF-268 CNS 74.9% | SF-295 CNS 40.6% | SF-539 CNS 66.1% | UACC-257 melanoma 73% | M14 melanoma 49.3%

Nc1c(C(=O)Nc2ccccn2)sc2nc3c(cc12)CCCCC3
inactive: DU-145 prostate 12.2% | MALME-3M melanoma 73.1% | MDA-MB-231 breast 46.6% | RXF 393 renal 13.1% | SF-268 CNS 53.4% | SF-295 CNS 15.4% | UACC-257 melanoma 72.5% | M14 melanoma 10.8%
active: K-562 leukemia 7.25% | SF-539 CNS 4.89%

Cn1nc(C(F)(F)F)c(-c2cc(C(F)(F)F)cc(C(F)(F)F)c2)c1-c1ccc(OCc2ccc(Cl)cc2)cc1O
active: K-562 leukemia 1.63% | MALME-3M melanoma -15.9% | MDA-MB-231 breast -31.5% | RXF 393 renal -14.5% | SF-295 CNS -22.6% | SF-539 CNS 2.13% | UACC-257 melanoma -7.16% | M14 melanoma 6.3%
inactive: DU-145 prostate 20.6% | SF-268 CNS 16.6%

CC(=O)c1ccc(NC(=O)CSc2nnc(-c3cc(-c4ccc(C)cc4)nc4ccccc34)o2)cc1
inactive: DU-145 prostate 63.5% | K-562 leukemia 38.1% | RXF 393 renal 59% | SF-268 CNS 55.2% | SF-295 CNS 69.5% | SF-539 CNS 53.7% | UACC-257 melanoma 101% | M14 melanoma 57.9%
active: MALME-3M melanoma -5.39% | MDA-MB-231 breast -2.97%
